Reference: publication PMC4336329 (PLoS ONE, 2015)
In all, about 310,000 compounds went through this assay and about 14,000 (4.5%) showed an effect of 50% or more. The effect is printed as a negative number. Only a selection was taken, and strong results are over-represented in it overall.

Molecular target: human ether-à-go-go-related gene (hERG) potassium channel (human, UniProt Q12809)
Experiment: primary screen, population patch clamp on CHO cells stably expressing hERG; higher = less effect of the substance
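Further: peak tail current of the secondary pulse compared with the same well before compound.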

Chain of human ether-à-go-go-related gene (hERG) potassium channel (Q12809 whole entry, looked up): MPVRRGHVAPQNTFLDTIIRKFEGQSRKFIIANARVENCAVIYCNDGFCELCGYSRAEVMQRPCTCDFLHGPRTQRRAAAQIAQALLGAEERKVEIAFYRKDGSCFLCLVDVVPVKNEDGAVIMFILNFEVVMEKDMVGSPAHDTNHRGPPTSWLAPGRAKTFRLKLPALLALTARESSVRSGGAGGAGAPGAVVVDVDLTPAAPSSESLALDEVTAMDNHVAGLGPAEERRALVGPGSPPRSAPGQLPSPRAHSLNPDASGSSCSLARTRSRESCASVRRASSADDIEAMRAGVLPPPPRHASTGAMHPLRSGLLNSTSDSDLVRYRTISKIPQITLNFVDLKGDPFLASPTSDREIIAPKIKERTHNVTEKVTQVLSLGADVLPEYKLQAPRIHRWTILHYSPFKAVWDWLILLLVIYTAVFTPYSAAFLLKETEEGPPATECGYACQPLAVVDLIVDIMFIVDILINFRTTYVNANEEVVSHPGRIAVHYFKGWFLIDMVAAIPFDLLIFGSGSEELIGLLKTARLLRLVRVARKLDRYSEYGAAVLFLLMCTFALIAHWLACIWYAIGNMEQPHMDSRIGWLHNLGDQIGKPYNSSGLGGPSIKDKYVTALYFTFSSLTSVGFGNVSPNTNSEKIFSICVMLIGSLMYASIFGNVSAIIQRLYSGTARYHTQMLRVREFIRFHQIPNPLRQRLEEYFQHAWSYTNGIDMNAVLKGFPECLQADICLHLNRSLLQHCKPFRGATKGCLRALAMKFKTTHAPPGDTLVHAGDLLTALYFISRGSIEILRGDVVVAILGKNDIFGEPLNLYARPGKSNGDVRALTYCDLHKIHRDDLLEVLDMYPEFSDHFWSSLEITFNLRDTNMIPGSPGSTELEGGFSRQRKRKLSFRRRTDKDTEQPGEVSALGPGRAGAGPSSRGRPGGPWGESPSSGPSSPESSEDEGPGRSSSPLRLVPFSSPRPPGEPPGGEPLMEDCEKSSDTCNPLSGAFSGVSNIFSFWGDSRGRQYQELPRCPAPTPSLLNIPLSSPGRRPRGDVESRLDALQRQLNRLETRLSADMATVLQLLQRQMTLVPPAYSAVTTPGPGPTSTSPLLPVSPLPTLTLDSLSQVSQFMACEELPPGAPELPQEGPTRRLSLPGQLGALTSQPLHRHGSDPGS

Compound	hERG current change (%, negative = inhibition) at 10uM
Cc1ccc(C)c(NC(=O)Cc2nc(CCl)cs2)c1	-14.1%
O=C(CN1CCN(Cc2ccccc2Cl)C1=O)NCc1cccnc1	-1.97%
Cc1ccc(-c2nnc(SCC(=O)N(C)C)nc2-c2ccc(C)cc2)cc1	-67.9%
CCCCCCn1c(CN2CCN(C(=O)OCC)CC2)nc2c1c(=O)n(C)c(=O)n2C	-53.5%
CCCn1c(SCC(=O)c2ccc3c(c2)OCCO3)n[nH]c1=O	22.6%
CCOC(=O)C1CCCN(Cc2cc(=O)oc3cc(C)c(C)cc23)C1 (stereo not drawn)	-19.3%
COc1ccc(Cc2noc(CN3CCCN(Cc4ccc(F)cc4)CC3)n2)cc1OC	-60.8%
CC#CC(=O)N1CCC(CCc2ccccc2)(C(=O)OCC)CC1	-61.4%
Cc1ccc(C(=O)N2CCC(C(=O)NCc3ccco3)CC2)cc1	-11.3%
COc1ccc(-c2nc3cnccn3c2Nc2ccc3c(c2)OCO3)cc1	-52.7%
CC1(C)C/C(=N\NC(=S)Nc2ccccc2F)c2cc(O)ccc2O1	-18.8%
CCOc1ccc(CSC2=NCCN2)cc1[N+](=O)[O-].Cl	-83.5%
CCC(C)n1c(SCC(=O)Nc2cc(C(C)(C)C)nn2-c2ccccc2)nc2ccccc2c1=O (stereo not drawn)	3.57%
COc1cccc(O)c1CN1CCCC(C(=O)c2cccc(C(F)(F)F)c2)C1 (stereo not drawn)	-57.5%
C/C=C/c1cc(CN2CCN(c3ccc(OC)cc3)CC2)c(O)c(OC)c1	-68.7%
CN(C)Cc1ccccc1Cc1ccccc1.O=C(O)/C=C\C(=O)O	-10.1%
Cc1cccc(OCCCOc2cccc3cccnc23)c1C	10.4%
Cc1ccc(S(=O)(=O)N2CCN(c3ccnc4cc(Cl)ccc34)CC2)cc1C	30.7%
COc1ccc(C2=Nn3c(nnc3-c3ccncc3)SC2)cc1	-41.1%
CCOCCCNCC(=O)Nc1ccc(OC(F)(F)F)cc1.Cl	-56.4%
O=S(=O)(Nc1cccnc1)c1ccc(F)cc1	16.6%
COc1ccc(-c2cc(C#N)nc(N3CCN(c4ccccc4)CC3)n2)cc1	3.41%
CCCCCn1c(CN2CCN(C)CC2)nc2c1c(=O)n(C)c(=O)n2C	-33.1%

Compound	hERG current change (%, negative = inhibition) at 10uM
CCOC(=O)C1(Cc2ccccc2)CCCN(Cc2ccc(OCCO)cc2)C1 (stereo not drawn)	-1.04%
COCCn1c(-c2ccc(F)cc2)nc2cccnc21	12.1%
Cc1ccccc1OCCC(=O)OCC(=O)NCCc1ccccc1	-0.876%
O=C(Nc1cc(C(F)(F)F)cc(C(F)(F)F)c1)c1ccc(Cn2cc(C(F)(F)F)ccc2=O)cc1	22%
COc1ccc(/C=C/C(=O)Nc2ccccc2C(=O)O)cc1	7.91%
Cl.O=C(C1CCN(S(=O)(=O)c2cccs2)CC1)N1CCN(Cc2ccccc2)CC1	3.79%
Cc1cc(C)nc(SCCCNCc2ccc(Br)cc2)n1.Cl	-36.1%
Cl.c1coc(CNc2ncnc3ccccc23)c1	2.88%
COc1ccc2ccccc2c1-c1sc(Nc2ccccc2)n[n+]1-c1ccc(F)cc1.[Cl-]	-57.4%
Cn1c(CNc2nc3ccccc3n2C)nc2ccccc21	-15.2%
COCc1cc(C)nc(OCC(=O)N/N=C/c2ccc(-c3cc([N+](=O)[O-])ccc3Cl)o2)c1C#N	18%
O=C(O)c1ccc(Br)c(S(=O)(=O)N2CCCC2)c1	9.91%
CCCN(Cc1nnc(-c2ccccc2Cl)o1)C(=O)c1cc(S(=O)(=O)N2CCOCC2)ccc1F	-47.7%
O=C(Nc1ccc(N2CCN(C(=O)c3ccccc3)CC2)c(Cl)c1)c1ccco1	-29.5%
CCOc1ccc(CNc2ncc(-c3ccccc3)n2C)cc1	-38.9%
CSc1nc(N(C)C)c2ccccc2n1	-19%
O=C(c1cc2nc(-c3ccccc3)cc(C(F)(F)F)n2n1)N1CCOCC1	-29.3%
CC(=O)Nc1sc2c(c1C(N)=O)CCCC2	22.8%
CCC(C)[C@H](NC(=O)Nc1ccc(S(N)(=O)=O)cc1)C(=O)OC (stereo partly drawn)	13.1%
Cc1c(OC(C)C(=O)NCCCN2CCOCC2)ccc2c1oc(=O)c1ccccc12 (stereo not drawn)	6.19%
CC(C)CN(CCCNC(=O)CN1C(=O)COc2ccc(S(=O)(=O)N3CCCCCC3)cc21)CC(C)C	-52%
O=C(NCCN1CCOCC1)c1ccccc1-c1ccccc1	0.439%
